From PubChem
The list is not random: actives were taken first. Their share in the collection is about 10%.
SW480 rereplic: DNA re-replication induction in SW480 cells. SW480 DNA re-replication, Hoechst DNA content imaging, 48 h. hit rate 1.8% among 340,000. Potency, µM (series often up to 46.1 µM), usual class: activators. AID 624297; note: nearly all actives have a fitted effect of over 55% in size
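Treated cells incubate 48 hr (37 C, 5% CO2), are stained 40 min with Hoechst, and nuclear fluorescence is enumerated; a rise in nuclei with high DNA signal marks re-replication.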
RORg inh: blocks mouse ROR gamma transcriptional activity; P51450; Drosophila S2 Gal4-RORgamma UAS-luciferase reporter, 20 h; Potency, µM (doses to about 53.6 µM), actives largely listed as inhibitors; hit rate 5.4% among 310,000; note: nearly all actives have a fitted effect of over 60% in size
Target sequence (P51450 whole entry, looked up, the tested form may be a part): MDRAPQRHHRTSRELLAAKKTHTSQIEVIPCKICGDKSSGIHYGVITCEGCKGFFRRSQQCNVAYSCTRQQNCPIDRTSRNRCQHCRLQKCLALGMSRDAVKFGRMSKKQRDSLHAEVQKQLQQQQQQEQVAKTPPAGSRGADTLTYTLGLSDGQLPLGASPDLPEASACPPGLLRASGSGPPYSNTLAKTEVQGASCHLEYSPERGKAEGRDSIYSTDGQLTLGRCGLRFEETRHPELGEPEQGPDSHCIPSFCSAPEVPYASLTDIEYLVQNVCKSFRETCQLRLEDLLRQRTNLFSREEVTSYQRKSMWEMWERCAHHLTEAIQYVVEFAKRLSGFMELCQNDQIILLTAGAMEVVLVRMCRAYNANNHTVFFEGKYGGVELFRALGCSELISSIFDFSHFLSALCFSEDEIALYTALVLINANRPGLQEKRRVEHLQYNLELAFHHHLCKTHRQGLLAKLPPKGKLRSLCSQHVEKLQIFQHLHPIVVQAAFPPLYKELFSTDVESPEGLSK
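A Gal4/UAS one-hybrid system in insect cells: metallothionein-promoter Gal4–ROR gamma fusion plus Photinus luciferase reporter. Copper sulfate 700 uM final, 20 hr ambient incubation, luminescent detection after 10 min with reagent.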
KB-V1 cytotox: KB-V1 MDR subline cytotoxicity. KB-V1 MDR cells viability, CellTiter-Glo, 72 h. Potency, µM (highest dose often 46.1 µM), hits mostly cytotoxic. hit rate 3.4% among 400,000. AID 1347076; note: nearly all actives have a fitted effect of over 60% in size
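Compound-treated KB-V1 multidrug-resistant cells, 72 h, 37 degrees C; viability by CellTiter-Glo. Fitted qHTS curves give the values.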
MCF10A rerep: induces DNA re-replication in MCF 10a normal breast cells; MCF 10A DNA re-replication, Hoechst nuclear intensity, 48 h; Potency, µM (series often up to 46.1 µM), usual class: activators; hit rate 2.9% among 350,000; note: nearly all actives have a fitted effect of over 50% in size
Gal4-VP16 FLuc: inhibits Gal4-VP16 luciferase reporter, ROR gamma counter-screen; Drosophila S2 Gal4-VP16 UAS-luciferase, luminescence, 20 h; Potency, µM (highest dose often 53.6 µM), most hits filed as inhibitors; hit rate 3.5% among 310,000;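 note: Gal4-VP16 expression switched on by copper sulfate through the metallothionein promoter; nearly all actives have a fitted effect of over 50% in size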
KB-3-1 cytotox: KB-3-1 parental cell cytotoxicity. Potency, µM (titrated, usually from 46.1 µM), usual class: cytotoxic. hit rate 1.4% among 400,000. KB-3-1 viability, CellTiter-Glo ATP luminescence, 72 h; note: nearly all actives have a fitted effect of over 60% in size
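Parental KB-3-1 viability, qHTS format: 72 h compound exposure, 37 °C; CellTiter-Glo; media-only wells and DMSO plates as controls; concentration-effect fits on corrected data.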
Numbers stand for hits; - = inactive; ? = inconclusive; . = no result shown; [ ] = another dose, or the depositor's remark. Calls come from the whole dose curve; as a rule, active = well fitted curve in the direction sought with a large enough effect; inconclusive = small, poorly fitted or top-dose-only effect, or another doubt; inactive = no such curve, though single readings can be large; an effect the other way counts as inactive or inconclusive.

SMILES | SW480 rereplic | RORg inh | KB-V1 cytotox | MCF10A rerep | Gal4-VP16 FLuc | KB-3-1 cytotox
Cc1ccc(C(=O)N2CCN(c3ccc(NC(=S)NC(=O)Cc4ccccc4)cc3)CC2)cc1 | - | 5.6µM | - | ? | 8.9µM | -
CCCCCCCCCC(=O)N/N=C/c1ccc(C)s1 | ? | - | - | 16.4µM | - | -
Cc1ccc(S(=O)(=O)c2cn(CC(=O)Nc3ccccc3)c3cc4c(cc3c2=O)OCO4)cc1 | . | . | ? | . | . | -
COC(=O)COc1ccc(S(=O)(=O)Nc2cc(OC)ccc2OC)cc1 | . | 5.01µM | . | . | 25.1µM | .
CCc1nn(-c2ccccc2)c2nc(-c3ccc(O)cc3)c3cc(OC)c(OC)cc3c12 | . | . | ? | . | . | -
COc1ccc(-c2nc3ccccn3c2NCc2ccc3c(c2)OCO3)cc1 | -[9.22 µM] | ? | ? | ? | - | -
CCCCCCCCCCCCCCCC[n+]1ccc(CC(O)c2c(C)[nH]c3ccccc23)c2ccccc21 (stereo unspecified) | . | . | 16µM | . | . | 16µM
Cc1ccc2nc(NC(=O)c3ccccn3)sc2c1 | - | 0.35µM | ? | ? | 1.1µM | ?
COC(=O)Cn1c(C(=O)N2CCCC2)cc2c1C[C@H]1CN(C(=O)c3ccccc3)[C@@](Cc3ccc(OC)cc3)(C(=O)OC)[C@@H]21 | . | . | ? | . | . | -
Cc1ccsc1/C=N/NC(=O)c1nnn(-c2nonc2N)c1C(C)C | - | 11.2µM | - | - | 17.8µM | -
CN1\C(=C/C=C/C=C/C=[N+](C)C)C(C)(C)c2ccccc21 | - | ? | 8.2µM | ? | - | ?
Cc1ccc2ncc(C(=O)NC(C)c3ccccc3)c(=O)n2c1 (stereo unspecified) | . | . | - | . | . | -
COc1ccc(C(=O)CC(=O)c2ccccc2O)cc1OC | - | 7.1µM | ? | - | -[10 µM] | -
COc1ccc(C(=O)c2cn(Cc3ccccc3F)c3cc4c(cc3c2=O)OCCO4)cc1OC | . | . | - | . | . | -
COc1ccccc1NCC(=O)N/N=C/c1c(O)ccc2ccccc12 | 3.26µM | 0.891µM | - | ? | 2.82µM | ?
OC(c1ccc(Cl)c(Cl)c1)c1ncc(-c2ccccc2F)[nH]1 (stereo unspecified) | . | . | - | . | . | -
Cc1ccccc1NC(=S)NCc1ccccc1 | - | 4µM | - | - | 11µM | -
COc1ccc2[nH]c3c(c2c1)CCC/C3=N\N | ? | - | ? | - | - | ?
O=C(CN1C(=O)C2(SCC(=O)N2c2cccc(Cl)c2)c2ccccc21)NC1CCCCC1 (stereo unspecified) | . | . | - | . | . | ?
Cc1cccnc1NC(=O)c1ccc(C(=O)c2ccccc2)cc1 | - | . | - | - | . | -
Cc1ncc(CO)c(/C=N/NC(=O)c2cc3c(s2)CCCC3)c1O | - | 10µM | ? | ? | - | ?
N#Cc1ccc(CN2CC[C@@]3(CCCN(S(=O)(=O)c4ccccc4)C3)C2)cc1 | . | - | . | . | - | .
Cc1oc2c(c1C(=O)Nc1ccc(Cl)cc1F)C1=NCCN1C=N2 | . | . | - | . | . | -
CCOc1cc(OCC)cc(C(=O)N2CCC[C@H]2C(=O)N2CCC[C@H]2C(=O)N[C@@H](C)c2ccccc2)c1 | . | . | - | . | . | -
CCOC(=O)C1=C(C)NC(C)=C(C(=O)OCC)C1C(=O)OCC(=O)NC(C)c1ccccc1 (stereo unspecified) | 7.3µM | . | ? | ? | . | ?
CN(Cc1nc2ccccc2c(=O)[nH]1)C(=O)c1cccc(S(=O)(=O)N2CCCC2)c1 | - | . | ? | - | . | -
Cc1oc(-c2cccs2)nc1CN1CCN(CCC(C)C)C(CCO)C1 (stereo unspecified) | ? | - | - | 23µM | - | -
N[C@@H](CO)C(=O)NNCc1ccc(O)c(O)c1O | - | - | . | - | - | .
Cc1cc(NC(=O)c2ccc(Cl)cc2)no1 | - | - | - | - | - | -
O=C1CC(c2ccccc2)=C(c2ccccc2)C1c1ccccc1 (stereo unspecified) | ? | . | 10µM | ? | . | ?
